# Inconclusive results are not listed. Entries that show only a call come without a potency. The source made the active and inactive calls. Calls follow the shape of the dose curve; as a rule, active = well fitted curve in the direction sought with a large enough effect; inconclusive = small, poorly fitted or top-dose-only effect, or another doubt; inactive = no such curve, though single readings can be large; an effect the other way counts as inactive or inconclusive.
# Experiments:
# [1] = test system: Zika virus NS2B-NS3 protease (linked construct); assay: Primary screen NINDS Rhodamine qHTS for Zika virus inhibitors (AID 1347160); also: nearly all actives have a fitted effect of over 55% in size
# Method in brief: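 Each compound, titrated, sat 15 min with 25 nM linked protease before 1.5 microM Rhodamine110 substrate went in. Fluorescence gain over the next 15 min, in pH 8.0 Tris with Tween 20, gave Hill-fitted curves.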
# [2] = OV-KATE Cancer Cell Toxicity qHTS against the NCATS CANVASS Library (AID 1347345); also: potency is read from the fitted curve at half-maximal effect
# Method in brief: (§1)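 Bortezomib titration and single-dose wells served as plate controls. Test compounds, 11 points, acted on 1000 cells/well for 72 h at 37 degrees C; CellTiter-Glo luminescence quantified remaining viable cells.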
# [3] = HPAF-II Cancer Cell Toxicity qHTS against the NCATS CANVASS Library (AID 1347346); also: potency is read from the fitted curve at half-maximal effect; nearly all actives have a fitted effect of over 55% in size
# Method in brief: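 First, HPAF-II cells are plated (1000 cells/well) and held 4 h at 37 degrees C. Next, compounds are pin-transferred as an 11-point series. After 72 h, CellTiter-Glo is added and luminescence measured.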
# [4] = UWB1.289 Cancer Cell Toxicity qHTS against the NCATS CANVASS Library (AID 1347347); also: potency is read from the fitted curve at half-maximal effect; nearly all actives have a fitted effect of over 60% in size
# Method in brief: as §1
# [5] = OV-SAHO Cancer Cell Toxicity qHTS against the NCATS CANVASS Library (AID 1347348); also: potency is read from the fitted curve at half-maximal effect; nearly all actives have a fitted effect of over 55% in size
# Method in brief: as §1
# [6] = A2780 Cisplatin Sensitive Ovarian Cancer Cell Toxicity qHTS against the NCATS CANVASS Library (AID 1347353); also: potency is read from the fitted curve at half-maximal effect; nearly all actives have a fitted effect of over 60% in size
# Method in brief: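 Cells are plated at 750 per well and rest for 4 hours. Compounds are added across eleven concentrations, and incubated 72 hours before ATP is quantified by luminescence.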
# [7] = HPAF-II 24hr Apoptosis Induction qHTS against the NCATS CANVASS Library (AID 1347356)
# Method in brief: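 Cells seeded at 500 per well, then compounds pin-transferred in an 11-point concentration series. After 24 hours at 37 degrees C, Caspase-Glo 3/7 was added and luminescence measured following 15 min at room temperature.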
# [8] = HEK293 18hr Apoptosis Induction qHTS against the NCATS CANVASS Library (AID 1347357)
# Method in brief: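 Cells seeded at 500/well in DMEM + 10% FBS. Compounds pinned, 11 concentrations. 18 h, 37 degrees C/5% CO2. Caspase-Glo 3/7 added, 15 min RT dark, luminescence read.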
# [9] = HPAF-II 12hr Apoptosis Induction qHTS against the NCATS CANVASS Library (AID 1347358)
# Method in brief: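 Cells plated at 500 per well are dosed with compound and incubated 12 hours at 37 degrees C. Caspase-Glo 3/7 reagent is added and, after 15 min at room temperature, luminescence proportional to caspase activity is measured.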
# [10] = HEK293 24hr Apoptosis Induction qHTS against the NCATS CANVASS Library (AID 1347359)
# Method in brief: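 Caspase-3/7 activation measured as luminescence from the DEVD-based Caspase-Glo reagent, 15 min at room temperature, following 24-hour compound treatment of HEK293 cells.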
# [11] = HPAF-II 18hr Apoptosis Induction qHTS against the NCATS CANVASS Library (AID 1347360)
# Method in brief: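 Seed HPAF-II cells at 500/well in DMEM + 10% FBS, pin-transfer compounds, incubate 18 hours at 37 degrees C/5% CO2, add Caspase-Glo 3/7 reagent, wait 15 min, read luminescence.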
# [12] = HEK293 12hr Apoptosis Induction qHTS against the NCATS CANVASS Library (AID 1347361)
# Method in brief: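 Cells are seeded, dosed with an 11-point compound series and incubated 12 hours. Caspase-3/7 activity is detected by luminescent DEVD-substrate reagent after 15 minutes at room temperature.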
# [13] = target: Luciferin 4-monooxygenase (Photinus pyralis) (UniProt P08659); assay: Firefly luciferase counterscreen qHTS: Assay Interference Panel against the NCATS CANVASS Library (AID 1347363); also: series mostly up to about 57 µM
# Sequence of Luciferin 4-monooxygenase (Photinus pyralis) (P08659 whole entry, looked up): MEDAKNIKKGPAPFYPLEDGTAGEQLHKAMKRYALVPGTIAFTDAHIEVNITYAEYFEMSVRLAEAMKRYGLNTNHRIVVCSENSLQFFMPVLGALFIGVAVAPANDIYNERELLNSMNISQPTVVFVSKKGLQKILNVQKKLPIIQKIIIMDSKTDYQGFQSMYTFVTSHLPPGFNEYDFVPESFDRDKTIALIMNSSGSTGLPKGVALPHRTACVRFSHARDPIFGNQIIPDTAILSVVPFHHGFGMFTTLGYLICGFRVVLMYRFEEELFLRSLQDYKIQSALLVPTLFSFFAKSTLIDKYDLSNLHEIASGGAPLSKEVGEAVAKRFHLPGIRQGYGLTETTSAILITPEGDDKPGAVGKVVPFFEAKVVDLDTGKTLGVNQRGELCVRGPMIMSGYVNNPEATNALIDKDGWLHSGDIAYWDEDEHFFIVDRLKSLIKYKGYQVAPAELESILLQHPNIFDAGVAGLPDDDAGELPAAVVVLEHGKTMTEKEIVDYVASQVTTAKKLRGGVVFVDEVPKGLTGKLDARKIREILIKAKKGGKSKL
# Method in brief: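 Luminescence inhibition readout: compounds (11-point qHTS) sat 15 min at room temperature with substrate mix (0.013 mM luciferin and ATP), then firefly luciferase was added and signal read 5 min later.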
# [14] = KB-3-1 Cancer Cell Toxicity qHTS against the NCATS CANVASS Library (AID 1347366); also: potency is read from the fitted curve at half-maximal effect; nearly all actives have a fitted effect of over 75% in size
# Method in brief: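 Luminescence from CellTiter-Glo (10 min, room temperature) measured KB-3-1 viability after 72 hr compound exposure at 37C. Cells were seeded at 500/well and tested in an 11-point series.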
# [15] = qHTS for ATAD5 Agonist screened against the NCATS CANVASS Library (AID 1347367);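 also: luciferase reporter driven by ATAD5 which rises upon DNA damage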
# Method in brief: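 HEK293T-ATAD5 luc reporter; 2000 cells/well; 5hr settle; cpd 11-pt qHTS; 16hr 37C 5% CO2 dark; viability by CellTiter-Fluor (AFC fluorescence); then luciferase luminescence, 30min RT.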
# [16] = G06 Cancer Cell Toxicity qHTS against the NCATS CANVASS Library (AID 1347368); also: potency is read from the fitted curve at half-maximal effect; nearly all actives have a fitted effect of over 60% in size
# Method in brief: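 Cells were plated at 500 per well, then compounds were added over an 11-point range. After 72 hr at 37C, CellTiterGlo was added and luminescence measured as ATP content.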
# [17] = qHTS for ATAD5 Antagonist screened against the NCATS CANVASS Library (AID 1347370); also: potency is read from the fitted curve at half-maximal effect; nearly all actives have a fitted effect of over 65% in size
# Method in brief: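 Compounds (11-point) co-dosed with 10 µM 5-FUrd for 16 h at 37 °C onto HEK293T-ATAD5 luciferase reporter cells. Viability measured by CellTiter-Fluor fluorescence, then ATAD5 reporter signal by luminescence.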
# [18] = target: Nuclear receptor subfamily 1 group I member 3 (Homo sapiens) (UniProt Q14994); assay: qHTS for Constitutive Androstane Receptor (CAR) Antagonist screened against the NCATS CANVASS Library (AID 1347372); also: potency is read from the fitted curve at half-maximal effect
# Sequence of Nuclear receptor subfamily 1 group I member 3 (Homo sapiens) (Q14994 whole entry, looked up): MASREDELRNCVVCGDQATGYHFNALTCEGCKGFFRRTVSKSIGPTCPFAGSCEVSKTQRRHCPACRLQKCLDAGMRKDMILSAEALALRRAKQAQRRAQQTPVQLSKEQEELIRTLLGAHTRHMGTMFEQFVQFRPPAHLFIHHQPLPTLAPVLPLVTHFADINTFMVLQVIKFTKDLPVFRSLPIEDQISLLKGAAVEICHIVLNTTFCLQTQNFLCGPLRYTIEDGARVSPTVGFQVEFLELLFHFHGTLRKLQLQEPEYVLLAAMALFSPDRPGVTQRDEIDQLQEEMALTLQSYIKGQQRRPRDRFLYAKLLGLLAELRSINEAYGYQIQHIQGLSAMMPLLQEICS
# Method in brief: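 Antagonist mode: compound added alongside 50 nM CITCO to HepG2-hCAR-CYP2B6 reporter cells, 24hr at 37C. Viability by CellTiter-Fluor fluorescence, then CAR-driven luciferase by ONE-Glo luminescence.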
# [19] = qHTS for Hypoxia signaling pathway (HIF-1) antagonists against the NCATS CANVASS Library (AID 1347374); also: potency is read from the fitted curve at half-maximal effect; nearly all actives have a fitted effect of over 60% in size
# Method in brief: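 Antagonism scored as loss of CoCl2-driven (60 uM stock added) HRE beta-lactamase signal, read by CCF4 FRET at 460/530 nm. Compounds were tested in an 11-point series on ME-180 reporter cells for 17 hrs at 37C, with parallel CellTiter-Glo cytotoxicity.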
# [20] = qHTS for Hypoxia signaling pathway (HIF-1) agonists against the NCATS CANVASS Library (AID 1347375)
# Method in brief: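 Cells plated and rested 5 h, compounds pinned in DMSO across 11 concentrations, incubated 17 h at 37C, loaded with CCF4-AM for 2 h, fluorescence read at 460 and 530 nm, then CellTiter-Glo luminescence measured for viability and normalization.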
# [21] = 10-beta competent E. coli microbial cell viability qHTS against the NCATS CANVASS Library (AID 1347376); also: series mostly up to about 46 µM
# Method in brief: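 Bacterial suspension diluted to 0.2 OD was dosed with compounds, 11-point series, then held overnight at 37C. BacTiter-Glo reagent was added, and after 20 min at room temperature ATP-dependent luminescence was measured.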
# [22] = DH5-alpha competent E. coli microbial cell viability qHTS against the NCATS CANVASS Library (AID 1347377); conditions: outcome: dose series up to 46.1 µM unless noted
# Method in brief: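 Bacteria were dispensed at 0.2 OD, then compounds were pin-transferred. Plates were incubated overnight at 37C, after which BacTiter-Glo was added and luminescence measured 20 min later.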
# [23] = qHTS for Inflammasome Signaling Inhibitors: IL-1-beta AlphaLISA screen against the NCATS CANVASS Library (AID 1347379);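 also: human THP-1 cells primed with LPS then triggered with ATP; secreted IL-1B measured as AlphaLISA emission at 615 nm; potency is read from the fitted curve at half-maximal effect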
# Method in brief: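 Secreted IL-1B from human THP-1 cells quantified by AlphaLISA 16 hr after compound addition (final up to 57.5 uM). A 1 hr compound pretreatment preceded inflammasome activation with 250 ng/mL LPS plus 1.25 mM ATP (final).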
# [24] = qHTS for Antimalaria activity screened against the NCATS CANVASS Library (AID 1347380);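 also: Plasmodium falciparum strain Dd2 asexual parasites grown in red blood cells; series mostly up to about 29 µM; nearly all actives have a fitted effect of over 40% in size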
# Method in brief: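 Compounds are titrated over 11 concentrations onto Dd2 parasite cultures (0.3% parasitemia, 2.5% hematocrit). Growth over 72 h at 37C in low oxygen is measured as SYBR Green DNA fluorescence after lysis.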
# [25] = Inflammasome Signaling qHTS Counterscreen: IL-1-beta AlphaLISA counterscreen against the NCATS CANVASS Library (AID 1347381);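 also: cell-free check with purified IL-1β in medium and no THP-1 cells; series mostly up to about 57 µM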
# Method in brief: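 Purified IL-1-beta (4 pg/well) + compound, 11-pt conc. series; acceptor beads 6 ug/mL + biotin-Ab 0.6 nM final, 1 h RT; SA-donor 24 ug/ml final, 30 min dark RT; read ex 680/em 615.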
# [26] = qHTS for Activators of p53 Stress Response Pathway screened against the NCATS CANVASS Library (AID 1347388)
# Method in brief: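 Beta-lactamase reporter driven by p53 response elements in HCT-116 cells, read as the 460 nm/530 nm emission ratio after CCF4 loading, following 16 h of exposure to an 11-point series. Cell viability was measured in the same wells by CellTiter-Glo luminescence.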
# [27] = qHTS assay for small molecule disruptors of mitochondrial membrane potential screened against the NCATS CANVASS Library (AID 1347389)
# Method in brief: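 Mitochondrial depolarization in HepG2 cells is scored as a falling aggregate-to-monomer fluorescence ratio after 1 hr compound exposure and 30 min staining with Mito-MPS dye at 37C, each compound tested as an 11-point titration.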
# [28] = Secretion counterscreen for inhibitors of the SERCaMP assay screened against the NCATS CANVASS Library (AID 1347390);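 also: light from luciferase secreted into medium read as a measure of general secretion; potency is read from the fitted curve at half-maximal effect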
# Method in brief: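 SH-SY5Y-GLuc STOP cells; 4 h attach; cpds 0.001 - 77 uM (qHTS, 11 pts), 20 h 37C/5% CO2; coelenterazine in glow buffer; luminescence, 5 s exposure.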
# [29] = qHTS for activators of Nrf2/ARE signaling pathway screened against the NCATS CANVASS Library (AID 1347391); also: nearly all actives have a fitted effect of over 60% in size
# Method in brief: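 Beta-lactamase reporter signal, read as 460 and 530 nm emission under 405 nm excitation after 2 h CCF4 loading, reflected ARE activation in HepG2 cells treated 16 h with an 11-point series.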
# [30] = qHTS for inhibitors of ER calcium dysfunction: SERCaMP assay screened against the NCATS CANVASS Library (AID 1347393);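 also: series mostly up to about 77 µM; lower secreted reporter signal means inhibitor of ER calcium depletion; nearly all actives have a fitted effect of over 40% in size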
# Method in brief: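 Thapsigargin-induced ER calcium depletion drives GLuc-SERCaMP secretion from SH-SY5Y cells; compounds given 16 h beforehand were scored by lowered coelenterazine luminescence after 4 h challenge.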
# [31] = Vero-766 cells viability qHTS against the NCATS CANVASS Library: Counterscreen for Zika virus inhibition assay (AID 1347394)
# Method in brief: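 Vero 766, no virus; 1000 cells/well; o/n attach; cpd 11-pt; 72 h, 37C, 5% CO2; CTG luminescence; cell-free media wells = 100% inhibition.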
# [32] = qHTS for inhibitors of Wild type Zika virus screened against the NCATS CANVASS Library (AID 1347396);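 also: ATP luminescence of surviving cells so rescue from viral cell killing; series mostly up to about 46 µM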
# Method in brief: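 Vero 766 (African green monkey) cells, 1000 per well, attached overnight, then compounds were added in an 11-point series before wild-type Zika virus infection. After 72 h at 37C, cell viability was read as CellTiter Glo luminescence.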
# [33] = Viability qHTS for inhibitors of the SERCaMP assay screened against the NCATS CANVASS Library (AID 1347400); also: potency is read from the fitted curve at half-maximal effect; nearly all actives have a fitted effect of over 70% in size
# Method in brief: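 Seed SH-SY5Y-GLuc SERCaMP MJH297 cells at 1000 per well, incubate 4 h, add compounds across an 11-point range, incubate 48 h at 37C, then add CellTiter-Glo and read luminescence.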
compound,measurement,setting,value
CO[C@H]1/C=C/CC[C@@H](S[C@@H]2O[C@H](CO)[C@@H](O)[C@H](O)[C@H]2O)CC(=O)O[C@@H](/C(C)=C/[C@H](C)C(=O)CCCC2CC(=O)NC(=O)C2)[C@@H](C)[C@@H]1O,Potency,[1],inactive
same,Potency,[2],3.75 µM (active)
same,Potency,[3],8.41 µM (active)
same,Potency,[4],2.98 µM (active)
same,Potency,[5],3.75 µM (active)
same,Potency,[6],1.05 µM (active)
same,outcome,[7],inactive
same,Potency,[8],inactive
same,Potency,[9],inactive
same,Potency,[10],inactive
same,Potency,[11],inactive
same,Potency,[12],inactive
same,Potency,[13],inactive
same,Potency,[14],20.9 µM (active)
same,Potency,[15],inactive
same,Potency,[16],1.48 µM (active)
same,Potency,[17],4.17 µM (active)
same,Potency,[18],14.8 µM (active)
same,Potency,[19],2.11 µM (active)
same,Potency,[20],inactive
same,outcome,[21],inactive
same,outcome,[22],inactive
same,Potency,[23],30.6 µM (active)
same,Potency,[24],inactive
same,outcome,[25],inactive
same,Potency,[26],inactive
same,Potency,[27],inactive
same,Potency,[28],7.67 µM (active)
same,Potency,[29],inactive
same,Potency,[30],inactive
same,Potency,[31],inactive
same,Potency,[32],inactive
same,Potency,[33],12 µM (active)
